In the library only some 4.7% were active in any assay of this set; here they are far more common.
TRHR ag: TRH receptor (human) agonism; TRHR cells, calcium flux fluo-8, FDSS agonist mode; activation, % at 2 µM; 0.18% of 360,000 active
Target sequence (P34981 whole entry, looked up): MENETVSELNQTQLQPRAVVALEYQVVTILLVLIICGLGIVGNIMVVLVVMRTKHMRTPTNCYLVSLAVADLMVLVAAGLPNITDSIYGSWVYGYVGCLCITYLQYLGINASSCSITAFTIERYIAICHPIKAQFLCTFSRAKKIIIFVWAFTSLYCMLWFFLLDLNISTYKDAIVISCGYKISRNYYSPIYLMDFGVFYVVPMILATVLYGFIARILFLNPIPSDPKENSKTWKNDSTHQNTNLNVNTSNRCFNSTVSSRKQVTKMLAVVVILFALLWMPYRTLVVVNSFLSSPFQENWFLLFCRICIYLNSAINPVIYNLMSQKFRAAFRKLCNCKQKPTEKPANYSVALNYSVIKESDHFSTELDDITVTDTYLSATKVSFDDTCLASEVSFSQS
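Agonist-mode FDSS calcium read (Ex 480/Em 530, 1 s cycles) in 1536-well TRHR cells with fluo-8 dye, after 10-cycle baseline and 23 nL compound addition; TRH at EC20 (10 nM final) added afterwards for the enhancer phase.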
TRHR PAM: allosterically enhances the human TRH receptor; P34981; TRHR cells, fluo-8 calcium fluorescence, EC20 TRH enhancement; enhancement, % at 2 µM; 0.66% of 360,000 active; in the data active = enhancement above about 30%
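Enhancer read-out: after compound pinning and an initial kinetic agonist-mode read, an EC20 of TRH (10 nM final) was injected and fluo-8 calcium signal (Ex 480/Em 530) followed at 1 s/cycle for 100 cycles in TRHR-expressing cells.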
D1 PAM: enhances dopamine response at the human D1 receptor; P21728; HEK293 TREx D1 cells, calcium flux, dopamine EC20 potentiation; potentiation, % at 10 µM; 0.036% of 360,000 active; in the data active = potentiation above about 30%
D1 agonist: human D1 receptor agonism; HEK293 T-REx D1 cells, calcium flux, agonist mode; activation, % at 2 µM; 1% of 360,000 active; AID 504660
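Tetracycline-induced HEK293 TREx D1 cells, force-coupled to calcium signalling, were dye-loaded with a no-wash calcium kit. Compound was pin-added after a 10 s baseline. Fluorescence was read kinetically at 1 cycle/s for 180 s, with calcium rises flagged as agonism.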
D1 antagonist: human D1 dopamine receptor antagonism | P21728 | HEK293 TREx D1 cells, calcium flux, dopamine EC80; stronger effect = lower value | activity change, negative = inhibition, % at 10 µM | 3.2% of 360,000 active | AID 504652; in the data active = activity change below about -30%
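Compound effects on dopamine-evoked calcium signalling were measured in tetracycline-induced HEK293 Trex D1 cells. Dopamine at EC80 followed a 180 s compound pre-read, and fluorescence was tracked kinetically for 180 s more.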
Each line names hits and unclear results; the compound was inactive in the other large screens. Cut-off read from the data, not from the text of the source, unless noted: active = activation above about 30%; inactive = the rest.

O=C(NCC(c1ccco1)N1CCc2ccccc21)C(=O)Nc1ccccc1F (stereo not given)	none
Cc1oc(-c2ccccc2Cl)nc1CN1CCCCC1c1cccnc1 (stereo not given)	D1 antagonist -32
COC(=O)C(C)n1cnc2c(nnn2-c2cccc(OC)c2)c1=O (stereo not given)	none
COc1cc(/C=N/NC(=O)c2ccc(-c3ccccc3)cc2)cc(OC)c1OC	none
CC(C)(C)C(=O)Nc1ccc(Sc2ccc([N+](=O)[O-])cc2)cc1	D1 antagonist -34
Cc1cc(C)cc(N=c2c([N+](=O)[O-])nn(-c3ccc(Cl)cc3)n2O)c1	none
CCn1c(=O)cc(SCC(=O)NCCN2CCN(Cc3ccccc3)CC2)c2ccccc21	D1 antagonist -32.6
O=C(NCCc1ccccn1)c1cccc(S(=O)(=O)N2CCc3ccccc32)c1	D1 antagonist -36
Cc1ccccc1NC(=O)CSc1n[nH]c(-c2ccccn2)n1	TRHR PAM 35
O=C(NC1CSCC1OC(=O)c1ccccc1)c1ccccc1 (stereo not given)	D1 antagonist -39
CCOC(=O)c1c(-c2ccccc2)oc2ccc(NS(=O)(=O)c3ccc(C)cc3C)cc12	none
COc1cccc(/C=N/NC(=O)c2ccc(N(C)S(=O)(=O)c3ccccc3)cc2)c1OC	D1 antagonist -36.3
CCCCCCCCCCCCCCCC[N+](C)(C)CC	D1 agonist 41
O=S(=O)(c1cccc(C(F)(F)F)c1)N1CCC(Oc2ccc(-n3cnnn3)cc2)CC1	none
CCOc1cc(/C=N/O)ccc1OCc1ccc([N+](=O)[O-])cc1	none
Cc1cc2nc3s/c(=C/c4ccc(-c5ccccc5C(=O)O)o4)c(=O)n3c2cc1C	TRHR ag 77, D1 agonist 142, D1 antagonist -38
COc1ccc(/C=N/NC(=O)CNC(=O)c2ccc3c(c2)OCCO3)c(C(=O)O)c1OC	TRHR PAM 30.1
CCSc1ncc(Cl)c(C(=O)Nc2sc(C(C)=O)c(C)c2C(=O)OC)n1	none
Clc1ccc(SCCOCCN2CCCCC2)cc1	none
Nc1nc(Cl)c(C=O)c(N2CCCCC2)n1	none
O=C(CSc1nnnn1-c1ccccc1)Nc1ccc(N2CCOCC2)c(Cl)c1	none
CCOc1ccc(C2=NNC(c3cccs3)=Nc3ccc(OC)cc32)cc1OCC	none
CCCc1cc(=O)[nH]c(SCC(=O)N(C)CC(=O)Nc2ccc(C)cc2)n1	D1 antagonist -36
CCCCN(C)CCNC(=O)c1cc2cc3ccc(OC)cc3nc2o1	none
COc1ccc(-c2ccc(SCC(=O)N3CCOCC3)nn2)cc1	D1 antagonist -30.6
Cc1ncc(CO)c(CNc2ccc(Oc3ccccc3)cc2)c1O	D1 antagonist -37
COc1cccc(-c2c(C#N)c(N)nc3c2c(C)nn3-c2ccccc2)c1O	none
CC(C)C(=O)Nc1cccc(NC(=O)c2cc3ccccc3o2)c1	D1 antagonist -30
Cc1c(C(=O)NCc2ccccc2)sc2nc3n(c(=O)c12)CCCCC3	D1 agonist 45
O=C1[C@H]2[C@@H](C(=O)N1c1cccc3ccccc13)C1(C(=O)c3ccccc3C1=O)N1CCC[C@@H]21	TRHR PAM 34
COc1ccc(CN(C)C(=O)c2cccc(S(=O)(=O)N3CCN(c4ccccc4)CC3)c2)c(OC)c1OC	D1 antagonist -33.4
CCOc1ccc(-n2c(SCC(=O)NCC3CCCO3)nc3c([nH]c4ccccc43)c2=O)cc1 (stereo not given)	none
CCN(CC)CC#CCC(O)(c1ccccc1)c1ccccc1	none
CCOc1cc(/C=N/n2cnnc2)cc(Br)c1O	D1 antagonist -92
COc1cccc(C2C(C(C)=O)=C(C)Nc3ncnn32)c1 (stereo not given)	none
Cc1ccc(NC(=O)c2ccc(CN3CCc4ccccc4C3)cc2)cc1	D1 antagonist -33

Assay outcomes from PubChem BioAssay.
